According to article PMC5540273 (PLoS ONE, 2017):

Key:
Conditions in all cases: concentration: 1 μM, replicates: in singlicate; n = 1
MAP3K15 = tested on: MAP3K15
MAP3K1 = tested on: MAP3K1
MAP3K2 = tested on: MAP3K2
MAP3K3 = tested on: MAP3K3
MAP3K4 = tested on: MAP3K4
MAP4K2 = tested on: MAP4K2
MAP4K3 = tested on: MAP4K3
MAP4K4 = tested on: MAP4K4
MAP4K5 = tested on: MAP4K5
MAPKAPK2 = tested on: MAPKAPK2
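Further: KINOMEscan kinase panel screen.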

Compound | %Inh (MAP3K15) | %Inh (MAP3K1) | %Inh (MAP3K2) | %Inh (MAP3K3) | %Inh (MAP3K4) | %Inh (MAP4K2) | %Inh (MAP4K3) | %Inh (MAP4K4) | %Inh (MAP4K5) | %Inh (MAPKAPK2)
COc1cccc(NC(=O)NC2CCN(c3ccnc(Nc4cc(OC)c(OC)c(OC)c4)n3)C2)c1 (centres unmarked) [GSK1379763] | 0% | 80% | 3% | 0% | 39% | 0% | 12% | 56% | 81% | 0%
COC(=O)Nc1nc2ccc(Oc3ccc(NC(=O)Nc4cc(C(F)(F)F)ccc4F)cc3)cc2n1C.Cl [GW692089] | 0% | 2% | 0% | 0% | 0% | 0% | 0% | 0% | 0% | 6%
COc1cc(Nc2nccc(-c3c(-c4cccc(NC(=O)c5c(F)cccc5F)c4)nn4ncccc34)n2)cc(OC)c1OC [GSK327238] | 0% | 11% | 95.4% | 92.9% | 88% | 12% | 83% | 67% | 98.8% | 7%
Cl.Cl.NCC(NC(=O)c1cc(-c2ccccc2)c(-c2ccnc3[nH]ccc23)s1)c1ccccc1 (centres unmarked) [GSK1321561] | 0% | 22% | 27% | 0% | 0% | 64% | 0% | 98% | 24% | 0%
Fc1ccc(-c2ncn(C3CCNCC3)c2-c2ccnc(Oc3ccc(-c4ccccc4)cc3)n2)cc1 [SB-245391] | 22% | 25% | 22% | 29% | 14% | 44% | 3% | 9% | 26% | 0%
Nc1ncnc2c1nc(-c1ccccc1)n2-c1ccccc1 [SKF-97293] | 22% | 34% | 28% | 14% | 35% | 18% | 3% | 0% | 2% | 0%
Cl.NC(=O)c1cccc(Nc2nccc(Nc3ccc(Oc4c(Cl)cccc4Cl)c(Cl)c3)n2)c1 [GW659009] | 18% | 0% | 0% | 3% | 0% | 10% | 0% | 0% | 0% | 0%
O=C(Nc1n[nH]c2nc(-c3ccc(O)cc3)ccc12)C1CC1 [SB-710363] | 32% | 10% | 13% | 30% | 0% | 41% | 0% | 53% | 0% | 0%
